Results on 52 molecules are retold here after PubChem BioAssay AID1259319 (Sanford-Burnham Center for Chemical Genomics, 2017).

Hit rate of the full screen: of about 3,000 compounds, about 1,800 (60%) were called active. So high a share suggests a set chosen from earlier hits. Only a sample is shown. A number with no mark means an inactive call.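 The calls were made as follows: active = activation at or above a set limit, or at least 3 SD above the negative control mean; inactive = the rest.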

In this test the target is Nuclear receptor subfamily 1 group D member 1 (Homo sapiens) (UniProt P20393). The test is described as follows: Rev-erbα–DNA interaction modulation, retest – biochemical, FITC-DNA, fluorescence polarization, single point, confirmation (AID 1259319).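 Also: 0% = 35 nM protein with DMSO and 100% = 750 nM protein high control.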 The settings on record: Rev-erb alpha FITC-DNA binding, 90 min, at 25 µM, hits give high values.
Sequence of Nuclear receptor subfamily 1 group D member 1 (Homo sapiens) (P20393 whole entry, looked up): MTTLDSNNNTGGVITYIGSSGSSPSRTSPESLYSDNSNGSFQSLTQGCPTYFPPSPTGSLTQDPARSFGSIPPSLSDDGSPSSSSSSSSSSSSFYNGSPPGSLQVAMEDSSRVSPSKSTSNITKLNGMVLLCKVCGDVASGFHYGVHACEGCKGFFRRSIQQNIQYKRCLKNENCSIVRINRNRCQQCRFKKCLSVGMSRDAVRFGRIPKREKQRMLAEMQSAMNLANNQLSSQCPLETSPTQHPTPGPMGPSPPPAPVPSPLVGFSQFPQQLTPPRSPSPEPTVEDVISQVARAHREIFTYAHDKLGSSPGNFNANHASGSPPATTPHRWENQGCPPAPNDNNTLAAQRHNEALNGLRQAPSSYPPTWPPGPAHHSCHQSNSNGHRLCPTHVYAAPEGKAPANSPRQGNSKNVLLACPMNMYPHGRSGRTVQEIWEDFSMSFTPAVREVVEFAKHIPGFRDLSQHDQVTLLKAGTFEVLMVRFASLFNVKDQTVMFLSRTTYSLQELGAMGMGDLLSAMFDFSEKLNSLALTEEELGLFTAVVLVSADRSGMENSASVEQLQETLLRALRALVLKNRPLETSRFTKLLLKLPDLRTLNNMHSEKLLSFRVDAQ
As for `Oc1ccc2ccc3cccc[n+]3c2c1`, the activation is 41.7% (active).

Take `O=C1Cc2ccccc2Sc2ccc(Cl)cc21`: the activation is 23.2% (active). In the case of `NC(N)=Nc1nc2ccc(Br)cc2c(=O)[nH]1` it was 21.2% (active). For the molecule `Cc1nc2nc(SCC(=O)c3ccccc3)[nH]c2cc1Br`, the activation is 45% (active). In the case of `COc1ccc(C2=NN(C(=O)CSc3nc(=O)n4ccc(C)cc4n3)C(c3ccc(C)cc3)C2)cc1` (configuration not stated) it was 4.15%; in that of `COc1ccc(S(=O)(=O)N2CCN(c3ncnc4c(-c5ccccc5)nsc34)CC2)cc1`, 8.1%. In the case of `O=C(CCn1c(=S)[nH]c2cc3c(cc2c1=O)OCO3)NCc1ccc(Cl)cc1`, the activation is 9.29%. In the case of `Cc1cc2cc3c(cc2nc1SCC(=O)Nc1c(C)cccc1C)CCC3` it was 16.2%; in that of `Cc1cccc(Nc2nc3c(S(=O)(=O)c4ccccc4)nnn3c3ccccc23)c1C`, 15.8%. For the molecule `COCCCNc1nc2c(-c3cccc(C)c3)nnn2c2ccc(Cl)cc12`, the activation was 28.8% (active). The figure for `Cc1ccc(S(=O)(=O)c2nnn3c2nc(N2CCN(c4ccccn4)CC2)c2ccccc23)cc1` is 65.4% (active).

In the case of `CCN1C(=O)/C(=C\N2CCN(c3cccc(Cl)c3)CC2)SC1=S`, the activation was 204% (active).

In the case of `CC(C)C(C)NC(=O)COc1nc2ccccc2nc1N(C)C1CCCCC1` (configuration not stated), the activation is 7.89%. In the case of `Cc1ccc(S(=O)(=O)c2c[nH]c3ccc(Cl)cc3c2=O)cc1` it was 137% (active); in that of `CC1(C)CC2CC(C)(CN2c2ncnc3ccc(Br)cc23)C1` (configuration not stated), 14%. The figure for `CCOc1ccc(NC(=O)CSc2ncnc3c2sc2ccccc23)cc1` is 107% (active); for `CN1C(=O)c2ccc(C(=O)Nc3ccc(Br)cn3)cc2C1=O` it is 30.1% (active). The figure for `COCc1cc(C)nc(SCC(=O)Nc2cccc(C)c2)c1C#N` is -4.78%.

In the case of `CC(C)OCCCNC(=O)CN1C(=O)/C(=C/c2ccccc2F)Oc2ccccc21`, the activation is -0.363%.

On to `CC(=O)c1ccc(S(=O)(=O)N2CCN(c3nc4c(C)c(C)ccc4cc3C#N)CC2)cc1`, for which the activation is 181% (active). On to `CCOC(=O)c1sc(NC(=O)CCN2CCOCC2)c(C(=O)OCC)c1C`, for which the activation was 5.98%. Turning to `CN1/C(=c2/s/c(=C3/C(=O)N(c4ccccc4)NC3=Nc3ccccc3)n(C)c2=O)C(C)(C)c2ccccc21`, the activation was 29.8% (active). The figure for `COc1cc2c(cc1NC(=O)CN1CCN(S(=O)(=O)c3ccc(F)cc3)CC1)oc1ccccc12` is 3.46%.

As to `Cc1cc(C)c2nc(SCC(=O)N(C)C3CCS(=O)(=O)C3)cc(C)c2c1` (configuration not stated), the activation was 34.9% (active).

With `COC(=O)c1cccc(Cn2ccc3ccc(-c4ccc5ccn(C(=O)c6ccccc6C)c5c4)cc32)c1`, the activation was 89.9% (active).

`COc1ccc(-c2c(C)cc3oc(=O)cc(-c4ccccc4)c3c2C)cc1C=O`: the activation is 8.9%.

On to `CCOc1nc(-c2ccc(OC)cc2)ccc1-c1noc(-c2cc(OC)c(OC)c(OC)c2)n1`, for which the activation was 22.3% (active). `COc1ccc(-c2nn(C)c(=O)c3ccccc23)cc1NC(=O)COc1ccccc1`: the activation is 33.9% (active). The figure for `Cc1cc(NC(=O)CSc2nc(C(C)C)nc3sc4c(c23)CCC(C)C4)no1` (configuration not stated) is 30.8% (active). In the case of `COc1ccc(-c2nnc(SCC(=O)c3ccc4c(c3)OCCO4)o2)cc1` it was 28.7% (active); in that of `COc1ccc(CNC(=O)c2nnn(CC(=O)Nc3cc(C)cc(C)c3)c2N)cc1`, 21.9% (active); in that of `Cc1nn(C)cc1N1C(=O)c2cccc3c(N)ccc(c23)C1=O`, 181% (active). In the case of `Cc1cc(=O)oc(C)c1C(=O)N1CCCCC1` it was -0.804%; in that of `CSc1ccc(-c2c(C#N)c(N)nc3c2c(C)nn3-c2ccccc2)cc1`, 7.01%.

Turning to `CCn1c(SCC(=O)Nc2cccc(F)c2)nnc1-c1cc2cc(Br)ccc2o1`, the activation is 26.2% (active).

As for `CCOc1ccc2cc(C#N)c(SCC(=O)OC)nc2c1`, the activation is 90.1% (active). In the case of `COc1ccccc1CC1(C)C(=O)Nc2ccc(OC(F)(F)F)cc21` (configuration not stated) it was 60.9% (active); in that of `N#Cc1c(N)nc2c3c(sc(=N)c2c1N)NC(=O)CC3c1ccccc1Cl` (configuration not stated), 35% (active). In the case of `CCOC(=O)c1sc(=NC(=O)c2ccc(Br)cc2)n(C)c1C` it was 26.1% (active).

`COc1ccc(C)cc1Nc1nc(C)nc2c1oc1ccccc12`: the activation was 28.2% (active). For the molecule `Cc1ccc(C(=O)Nc2nnc(-c3cccs3)s2)cc1C`, the activation is -3.7%. The figure for `CCCCCCSc1ccc(-c2nc3ccc(Cl)cn3c2NCc2ccccc2)cc1` is 12.7%; for `COC(=O)c1sc(NC(=O)c2ccc(OC)cc2OC)nc1C` it is 24.1% (active); for `Cc1ccc(-n2nc3cc(C)c(NC(=O)c4cccnc4)cc3n2)cc1` it is 0.139%. The figure for `Cn1c(=O)n(C)c2cc(/C=N/NC(=O)c3cccc(Br)c3)ccc21` is 8.29%. `C=CCn1c(=NC(=O)c2cccs2)sc2cc(NC(C)=O)ccc21`: the activation was 33.8% (active). The figure for `Cc1cc(/C=C(/C#N)C(=O)Nc2ccc(Cl)cc2)c(C)n1-c1cccnc1` is 53.9% (active); for `CCOC(=O)c1ccc(NC(=S)Nc2cc(C)cc(C)n2)cc1` it is 4.33%. In the case of `CCOc1cccc(C(=O)Nc2nnc(-c3cccs3)s2)c1` it was -1.11%; in that of `COc1ccc2sc(-c3ccc(S(C)(=O)=O)cc3)c(-c3ccc(C(N)=O)cc3)c2c1`, 5.94%; in that of `COc1ccc(C(=O)Nc2cccc(NC(=O)c3ccc(OC)cc3OC)n2)c(OC)c1`, 4.36%. The figure for `C[n+]1ccc(/C=C/c2c[nH]c3ccccc23)cc1` is 136% (active).
